Data taken from PubChem BioAssay AID504834 (National Center for Advancing Translational Sciences (NCATS), 2011).
Among all 320,000 compounds or so, about 22,000 (6.9%) were called active. Not shown: some 27% with an inconclusive outcome. Calls follow the shape of the dose curve; as a rule, active = well fitted inhibition curve with a large enough effect; inconclusive = small, poorly fitted or top-dose-only effect, or another doubt; inactive = no such curve, though single readings can be large or run the other way. What follows is part of a selection rich in actives, with near analogues and random picks from the rest. Entries that show only a call come without a potency.

Assay: Primary qHTS for delayed death inhibitors of the malarial parasite plastid, 96 hour incubation
Conditions: P. falciparum luciferase reporter growth; series mostly up to 28.7 µM
Procedure, shortened: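 P. falciparum expressing integrated firefly luciferase grown in erythrocytes (2% hematocrit, 0.05% parasitemia final) with compounds for 96 hours at 37 C, 5% CO2. Growth inhibition read as loss of luminescence after adding luciferase detection reagent.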
Potency is read from the fitted curve at half-maximal effect.

| SMILES | Potency |
| --- | --- |
| Cc1cc(C)cc(N(CC(=O)NC2CCCC2)C(=O)CCC(=O)Nc2cc(C)on2)c1 | inactive |
| O=[N+]([O-])c1cc(S(=O)(=O)NCCc2ccccn2)ccc1Cl | inactive |
| Cc1cc(C)c(C2C3=C(Nc4c2c(C)nn4-c2ccccn2)c2ccccc2C3=O)c(C)c1 (stereo unspecified) | 6.57 µM (active) |
| O=C(CCC(=O)c1cccs1)NC1CCCCCC1 | inactive |
| N#Cc1ccc(OCC(=O)NC(=O)NC2CCS(=O)(=O)C2)cc1 (stereo unspecified) | inactive |
| Cc1ccc(CNC(=O)[C@@H](NC(=O)Cc2ccccc2)C(C)C)cc1 | inactive |
| CN(C)c1nccc(NCc2ccccc2)c1C#N | inactive |
| CCn1c(-c2ccoc2C)n[nH]c1=S | inactive |
| O=C(Nc1ccc(-c2csc(Nc3cccc(C(F)(F)F)c3)n2)cc1)c1cccc(C(F)(F)F)c1 | 8.28 µM (active) |
| CC1C(=O)Nc2ccc(S(=O)(=O)N3CCN(c4ccccc4F)CC3)cc2NC1=O (stereo unspecified) | inactive |
| N#CC1(NC(=O)COC(=O)CSc2ccc(F)cc2)CCCCC1 | inactive |
| COc1ccc(S(=O)(=O)NCC(c2ccc(C)cc2)N2CCN(C)CC2)cc1OC (stereo unspecified) | inactive |
| O=C(CCCCCNC(=O)c1ccccc1)N/N=C/c1ccccc1 | 1.47 µM (active) |
| CC(=O)Nc1ccc(NC(=O)CCCNC(=O)c2ccc(Cl)cc2)cc1 | inactive |
| O=C(c1cc(-c2ccncc2)nc2ccccc12)N1CCC2(CC1)OCCO2 | 4.15 µM (active) |
| Cc1ccccc1NC(=O)C1CCCN(C(=O)NCc2ccccc2)C1 (stereo unspecified) | inactive |
| CC(=O)c1c(C)[nH]c(C(=O)N2CCN(S(=O)(=O)c3ccc(F)c(F)c3)CC2)c1C | inactive |
| COc1ccc2oc(=O)c(C(=O)N3CCCc4ccccc43)cc2c1 | inactive |
| O=C(NC(=S)Nc1ccc(Cl)c(C(=O)O)c1)c1cncc(Br)c1 | inactive |
| O=S(=O)(c1ccc(SCc2ccccc2)nc1)N1CCCCCC1 | inactive |
| CCN1CCN(CCNC(=O)c2ccc3c(c2)NC(=O)/C(=C\c2ccc(OC)c(OC)c2)S3)CC1 | inactive |
| CCN(CC)CCn1c2c(c(SCC(=O)Nc3nc4ccccc4s3)nc1=O)CCCC2 | 11.7 µM (active) |
| O=C(c1cccc(Cl)c1)N1CCN(Cc2ccccc2)CC1 | inactive |
| Cc1cccc(NC(=S)N2CCC(O)CC2)c1C | inactive |

| SMILES | Potency |
| --- | --- |
| C[C@@H](NC(=O)c1nc[nH]c1C(=O)N1CCN(C(=O)OC(C)(C)C)CC1)c1ccccc1 | inactive |
| Cn1c(SCC(=O)c2ccccc2)ncc(C(=O)Nc2ccc(F)cc2)c1=O | inactive |
| Cc1ccc(-c2csc(NNC(=O)c3ccccc3)n2)cc1 | 3.7 µM (active) |
| CNC(=O)C1CCN(S(=O)(=O)c2c(C)noc2/C=C/c2cccc(C)c2)CC1 | 10.4 µM (active) |
| O=C(NCCc1c[nH]c2ccccc12)c1cccc(Br)c1 | inactive |
| Cc1cccc(Cn2c(N3CCN(c4ccccc4)CC3)nc3c2c(=O)n(C)c(=O)n3C)c1 | inactive |
| CCOC(=O)C(C)n1cnc2c(nnn2-c2ccc(F)cc2)c1=O (stereo unspecified) | inactive |
| CCCCOC(=O)CCCc1ccc([N+](=O)[O-])cc1[N+](=O)[O-] | inactive |
| CC(NC(=S)Nc1ccc(S(N)(=O)=O)cc1)c1ccc2c(c1)OCO2 (stereo unspecified) | 4.65 µM (active) |
| NS(=O)(=O)c1ccc(NC(=S)N2CCCC2)cc1 | inactive |
| CCOC(=O)c1cnc(COc2ccccc2Cl)[nH]c1=O | inactive |
| COc1cccc(N2C(=O)CN(Cc3ccccc3)C2=S)c1 | 1.31 µM (active) |
| Cc1occc(=O)c1OCc1ccc(F)cc1 | inactive |
| Cc1ccc(-n2c(C)cc(/C=N/Nc3ccc([N+](=O)[O-])cn3)c2C)c(C)c1 | 10.4 µM (active) |
| O=C(NCCc1ccccc1)C(=O)NCC1OCCN1S(=O)(=O)c1cccs1 (stereo unspecified) | inactive |
| CCN1C(=NCCc2cccnc2)N[C@@H](c2ccccc2)C(C(=O)OC)=C1C | inactive |
| O=C(CCCN1C(=O)/C(=C\c2ccccc2)SC1=S)Nc1ccccc1O | inactive |
| Cc1cc(=O)oc2cc(OC(C)C(=O)Nc3ccc(N4CCOCC4)cc3)ccc12 (stereo unspecified) | inactive |
| COc1cc(C(=O)N2CCN(C)CC2)cc(OC)c1OC | inactive |
| COc1ccc(CC(=O)N/N=C(\C)c2ccccn2)cc1 | 3.29 µM (active) |
| NC(=O)NC(CC(=O)NNC(=O)c1ccccn1)c1ccc(Cl)cc1 (stereo unspecified) | inactive |
| CCn1c(CC(=O)Nc2ccccc2)nnc1SCC(=O)N1CCOCC1 | inactive |
| CCN(CC(=O)N1CCCC1)S(=O)(=O)c1ccc(F)cc1 | inactive |
| Clc1c(OCCCn2ccnc2)ccc2ccccc12 | inactive |

| SMILES | Potency |
| --- | --- |
| O=C(c1ccncc1)N1CCN(S(=O)(=O)c2cccc([N+](=O)[O-])c2)CC1 | inactive |
| CCOC(=O)c1cc2ccccc2n1CC(=O)c1ccccc1 | inactive |
| COc1ccc(CNC(=O)C(C)NCc2ccccc2Cl)cc1 (stereo unspecified) | inactive |
| CC(Sc1ncnc2c1cnn2-c1ccccc1)C(=O)Nc1ccc(N2CCOCC2)cc1 (stereo unspecified) | inactive |
| CC(C)COc1ccc(C(=O)OCC(=O)NCCC2=CCCCC2)cc1 | inactive |
| CC(C)(C)C1C/C(=C/c2ccco2)C(=O)/C(=C/c2ccco2)C1 (stereo unspecified) | 13.1 µM (active) |
| O=C(NCC(=O)N(c1ccccc1)C(C(=O)NCC1CCCO1)c1ccccc1)c1cccs1 (stereo unspecified) | inactive |
| CN1CCN(c2ccc(NC(=O)c3ccccc3)cc2)CC1 | inactive |
| O=C(Nc1ccc(-n2cccn2)cc1)C1CCN(Cc2ccsc2)CC1 | inactive |
| COc1ccccc1C(=O)Nc1ccc(OCc2nnc3c4ccccc4c(C)nn23)cc1 | 9.28 µM (active) |
| O=C(NNS(=O)(=O)c1ccccc1C(F)(F)F)c1cc2ncc(C(F)(F)F)cc2s1 | inactive |
| CSc1sc(C(=O)NNC(=O)c2ccc(Cl)cc2)c2c1C=CCC2 | inactive |
| O=C1CCC(C(=O)N2CCCCO2)CN1Cc1cccc(C(F)(F)F)c1 (stereo unspecified) | inactive |
| O=C(CSCC(=O)Nc1cccc([N+](=O)[O-])c1)Nc1ccccc1 | inactive |
| CCN(CCn1cccn1)C(=O)CC1C(=O)NCCN1Cc1cccc(OC)c1OC (stereo unspecified) | inactive |
| Fc1ccc(/C=N/n2c(COc3ccccc3)n[nH]c2=S)cc1 | inactive |
| COc1ccccc1C(=O)NC(CCSC)C(=O)NNC(=O)c1csc(N2CCOCC2)n1 (stereo unspecified) | inactive |
| Cc1ccc(CNC(=O)C2CCCN2S(=O)(=O)c2ccc3c(c2)C(C)(C)C(=O)N3C)cc1 (stereo unspecified) | 1.47 µM (active) |
| COc1cc(C(=O)NCC(c2ccco2)N2CCCC2)ccc1OCc1ccccc1 (stereo unspecified) | 2.62 µM (active) |
| CC(=O)c1c(C)oc2ccc(NS(=O)(=O)c3ccc(C(=O)O)cc3)cc12 | inactive |
| CCOC(=O)CSc1nc2c(c(=O)n(C)c(=O)n2C)n1Cc1ccccc1F | inactive |
| Cc1c(Cl)cccc1NC(=O)NCc1ccc(C)n1C | inactive |
| O=C(NC1CCN(S(=O)(=O)c2ccc(F)cc2)CC1)c1ccccc1 | inactive |
